Measured potencies and affinities stand elsewhere. Calls of active or inactive are those of the source.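 Rule for the calls: active = cell killing, meaning signal decrease, with fitted half-maximal dose at or below ten times the top valid tested dose; inconclusive = poor fit, or flat curve with 30 to 70% signal loss; inactive = the rest.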

The nature of this test: ATP-based viability loss in HeLa cells – cell-based, CellTiter-Glo luminescence, cherry-pick samples, cytotoxicity control for MITF activator project, dose response (AID 540259). The note with it: 24 h; series mostly up to 35 µM. For orientation: ATP-based viability assays read luminescence as a measure of living cells.
As for `Cc1ccc(CSc2ccc(-c3cccs3)nn2)cc1`, the compound was classed as inactive.
The result for `c1ccc(CSCc2cn3ccsc3n2)cc1` reads “inactive”.
The result for `Cc1ccc2cc(NC(=O)c3ccccc3C)ccc2n1` reads “inactive”; that for `O=C(Nc1ccc(Br)cc1F)c1ccc2nsnc2c1`, “inactive”.
For `CC(C)(C)c1csc(NC2=NS(=O)(=O)c3ccccc32)n1` the value was “inactive”.
`C/C(=N\OC(=O)Nc1ccccc1)c1ccc(C)cc1`: the outcome was inactive.
The result for `CCC(=O)c1ccc(OCc2ccccc2)c(OC)c1` reads “inactive”.
For the compound `c1csc(CSc2nc3ccccc3s2)c1`, the compound was called inactive.
As for `Cc1ccccc1Nc1nc(N)nc(COC(=O)c2ccccc2)n1`, the outcome was inactive.
For `Cc1[nH]n(-c2cccc(Cl)c2)c(=O)c1C=NCC(C)C` the value was “inactive”; for `C/C(=C\C(=O)c1cccnc1)Nc1ccc(C)c(C)c1`, “inactive”.
For `Cc1nn(-c2ccccn2)c2c1-c1nc(N)ncc1CC2`, the call was inactive.
The result for `O=C(Nc1cccnc1)c1cc(-c2ccc(Cl)cc2)on1` reads “inactive”; that for `CN(c1ccccc1)c1nc2ccsc2c(=O)s1`, “inactive”.
For `O=C(NCC1CC1)Nc1ccc(Cl)cc1` the value was “inactive”.
`CCCCc1ccc(Nc2ncnc3nc[nH]c23)cc1`: the result was inactive.
The result for `CSCC[C@H](NC(=O)[C@@H]1Cc2ccccc2CN1)C(=O)NC[C@H]1CC[C@H](C(=O)O)CC1` reads “inactive”.
For `CC(C)C(=O)Nc1cccc(-c2cnc3ccccc3n2)c1` the value was “inactive”; for `Cc1ccc(-c2cn(-c3ccccc3)c(=S)[nH]2)cc1C`, “inactive”; for `Nc1ccc(-c2nc3ncccc3o2)c(O)c1`, “inactive”.
In the case of `COc1ccc(-n2nc(C(=O)NCC(=O)N3CCN(c4ccccc4)CC3)c3ccccc3c2=O)c(OC)c1`, the call was inactive.
In the case of `Cc1nc2cc3nc(C)sc3cc2s1`, the result was inactive.
The result for `Cc1cccc(-c2nc(C#N)c(NC3CCCCC3)o2)c1` reads “inactive”; that for `Oc1cccc(-c2nc3ccc4ccccc4c3c3c2CCC3)c1`, “inactive”; that for `COc1ccc(/C(C)=N/Nc2nncc3ccccc23)cc1`, “inactive”.
For `Clc1ccc(-c2cnnc(-c3ccccn3)n2)cc1` the value was “inactive”; for `O=C(Nc1cnc2ccccc2c1)N1CCCCC1`, “inactive”.
The result for `Cc1ccc(N(O)C(=O)NCCCCNC(=O)N(O)c2ccc(C)cc2)cc1` reads “inactive”; that for `Nc1nc(COc2ccc3ccccc3c2)cs1`, “inactive”; that for `O=C(Cc1cccs1)NCc1ccc(Cl)cc1Cl`, “inactive”.
Turning to `CCc1ccc(C(=O)N/N=C(\C)c2cccnc2)s1`, the compound was classed as inactive.
With `COC(=O)c1ccc(CSC2=NCCS2)cc1`, the result was inactive.
For `c1ccc(SCc2nc(-c3ccccn3)no2)cc1` the value was “inactive”; for `Oc1oc(-c2ccccc2)nc1C=NCc1ccccc1`, “inactive”; for `O=C(O)c1ccc(/C=C/c2ccc3cccc(O)c3n2)cc1`, “inactive”.
With `CCN1CCN(c2cc3c(nn2)Oc2ccccc2N3C)CC1`, the compound was classed as inactive.
As to `CNC(=O)C(=O)Nc1nc(C23CC4CC(CC(C4)C2)C3)cs1`, the compound was classed as inactive.

The values are drawn from PubChem BioAssay AID540259 (Broad Institute, 2011).
